Nrf2 block: Nrf2 pathway inhibition | A549 ARE-Fluc reporter, luciferase luminescence, 18-24 h | Potency, µM (titrated, usually from 46 µM), actives largely listed as inhibitors | hit rate 2.1% among 360,000; further: nearly all actives have a fitted effect of over 60% in size
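In this cell-based qHTS, ARE-driven firefly luciferase in A549 cells reports Nrf2 activity; the luminescent signal after BugLite lysis is the measured value, with a prior CellTiter-Fluor read for cell health.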
Nrf2 ARE act: activators of Nrf2 (ARE) signaling; AREc32 ARE-luciferase reporter (MCF7-derived line), luminescence, 24 h; Potency, µM (titrated, usually from 46.1 µM), usual class: activators; hit rate 0.31% among 410,000; further: nearly all actives have a fitted effect of over 65% in size
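Each well held 1000 AREc32 cells, which were incubated with compound for 24 hr at 37 deg C after overnight attachment, and ARE reporter activity was quantified by firefly luciferase luminescence.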
ELG1 DNA repair: ELG1-dependent DNA repair inhibition; Potency, µM (doses to about 46.1 µM), hits mostly inhibitors; hit rate 2.3% among 330,000; AID 504467; HEK293T ELG1-luciferase reporter, luminescence, 16 h; DNA damage induced by 5-fluorouridine; further: nearly all actives have a fitted effect of over 55% in size
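Reporter activity after DNA damage by 5-fluorouridine is monitored. Compound-treated cells incubate 16 hr at 37 °C, then ONE-Glo is added for 30 min before luminescence reading.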
A549 viability: kills or reduces viability of A549 cells in Nrf2 counter-screen | Potency, µM (series often up to 46 µM), actives largely listed as inhibitors | hit rate 0.16% among 390,000 | A549 ARE-Fluc cells, CellTiter-Fluor viability, 18-24 h
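A549 ARE-Fluc cells in 5% FBS OPTI-MEM, 5000 cells/well, rested 2 h then exposed to compounds in concentration-response for 18-24 h at 37 °C. Viability by CellTiter-Fluor fluorescence (Ex 405/Em 525) after 30 min; luciferase luminescence (BugLite, 15 min, RT) read afterwards.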
Of the large screens only hits and unclear results are named; the others gave an inactive call. Hits are enriched below; roughly 3.7% of the tested compounds scored in any of these assays. The call rests on the fitted dose curve; in most records, active means well fitted curve in the direction sought with a large enough effect; inconclusive means small, poorly fitted or top-dose-only effect, or another doubt; inactive means no such curve, though single readings can be large; an effect the other way counts as inactive or inconclusive.

CCOC(=O)C1=C(C)NC(C)=C(C(=O)OCC)C1C(=O)OCC(=O)NCCc1ccccc1	ELG1 DNA repair 23µM, A549 viability inconclusive
CCN1CCN(c2ncnc3c2sc2nc(N4CCOCC4)c4c(c23)CCC4)CC1	none
O=C(CSc1nc2ccccc2c(=O)[nH]1)Nc1ccc(C(=O)O)cc1	none
C/C(N)=C(/C#N)C(=O)CSc1nnc(SCc2ccc(Cl)cc2)s1	Nrf2 block 21µM, ELG1 DNA repair inconclusive
O=C(Nc1ccccc1)c1cccc(N2C(=O)C3C4C=CC(C5CC45)C3C2=O)c1 (stereo not given)	Nrf2 block 21µM, ELG1 DNA repair inconclusive
O=C(NCC(c1cccs1)N1CCOCC1)c1ccccc1NS(=O)(=O)c1ccc(Cl)c([N+](=O)[O-])c1 (stereo not given)	Nrf2 block inconclusive, ELG1 DNA repair inconclusive
Cc1ccccc1-c1nc2c(=O)n(C)c(=O)nc-2n(C)n1	Nrf2 block 2.3µM, A549 viability 4.1µM (no result: Nrf2 ARE act, ELG1 DNA repair)
C=CCOc1cccc(C2/C(=C(\O)c3ccc4c(c3)OCCO4)C(=O)C(=O)N2CCN2CCOCC2)c1 (stereo not given)	none
CCOCCCNC(=O)c1[nH]c2cc(C)ccc2c1Sc1ccc(Cl)cc1	none (no result: ELG1 DNA repair)
O=C(/C=C/c1ccccc1)N1CCN(CCN2C(=O)c3cccc4cccc(c34)C2=O)CC1	ELG1 DNA repair 10.3µM
Cc1ccc(Nc2c3c(nc4ccccc24)CCC3)cc1F	none (no result: ELG1 DNA repair)
COCCCn1c(SCC(=O)Nc2ccc(F)cc2)nc2c(sc3ccccc32)c1=O	none (no result: Nrf2 block, ELG1 DNA repair)
Cn1c(SCC(=O)Nc2ccccc2)nc2ccccc2c1=O	Nrf2 block 20.6µM, ELG1 DNA repair inconclusive
CCOC(=O)C1(C)CCCN(C(=O)c2c(-c3ccccc3)noc2C)C1 (stereo not given)	none (no result: Nrf2 block, ELG1 DNA repair, A549 viability)
CCOc1ccc(Nc2oc(-c3ccc(Cl)cc3)nc2C#N)cc1	ELG1 DNA repair inconclusive, A549 viability 21µM
COCc1[nH]nc2c1C(c1ccc(OC)c(OC)c1)C(C#N)=C(N)O2 (stereo not given)	ELG1 DNA repair inconclusive
Cc1cccc(OCC(=O)Nc2ccc(N3CCN(C(=O)c4ccco4)CC3)cc2)c1C	none
CCc1ccc(N2CC(C(=O)Nc3ccc(C)c(S(=O)(=O)N4CCOCC4)c3)CC2=O)cc1 (stereo not given)	Nrf2 block inconclusive, ELG1 DNA repair 21µM
O=[N+]([O-])C(=C1SCCS1)C(=C(Cl)Cl)N1CCCCC1	none
COc1ccc(S(=O)(=O)N2CCCCCC2)cc1C(=O)N1CCN(c2ccccc2O)CC1	ELG1 DNA repair 13µM
CCOC(=O)N1CCN(C(=O)c2ccc3c(=O)n(Cc4ccc(Cl)cc4)c(=S)[nH]c3c2)CC1	Nrf2 block inconclusive, ELG1 DNA repair 8.2µM
Nc1ncnc2c1ncn2[C@@H]1O[C@H](C(=O)N[C@H](CO)Cc2ccc(O)cc2)[C@@H](O)[C@H]1O	none (no result: Nrf2 block, ELG1 DNA repair, A549 viability)
COc1ccc(NC(=O)c2cc3c(=O)n(C)c4cc(Cl)ccc4c3s2)cc1Cl	none (no result: Nrf2 block, ELG1 DNA repair)
COc1ccc(-n2c(=S)[nH]c3cc(C(=O)NC4CCCCC4)ccc3c2=O)c(OC)c1	Nrf2 block 15µM
COc1cc(OC)c(NC(=O)C2CCCN(c3ncnc4c3nc3n4CCCCC3)C2)cc1Cl (stereo not given)	Nrf2 block inconclusive (no result: ELG1 DNA repair)
CC(C)(C)c1ccc(Cn2nnc3c(=O)[nH]c(C4CCCN(C(=O)c5cccs5)C4)nc32)cc1 (stereo not given)	Nrf2 block 23µM
Cn1nc(-c2ccccn2)nc2c(=O)n(C)c(=O)nc1-2	Nrf2 block 3.7µM, ELG1 DNA repair inconclusive, A549 viability 3.3µM
O=C1CN2NC(=S)N(c3ccccc3)C2=CN1c1ccc(Cl)cc1	none
CC(C)Oc1cccc(-c2cc(C(=O)N3CCN(c4ncccn4)CC3)c3ccccc3n2)c1	ELG1 DNA repair 14.6µM (no result: Nrf2 block, Nrf2 ARE act, A549 viability)
C=CCNc1nc2c(c(=O)n(C)c(=O)n2C)n1Cc1ccc(F)cc1	Nrf2 block 8.2µM, ELG1 DNA repair inconclusive
CCCCN1CC(c2nc3ccccc3n2CCCCOc2c(C)cccc2C)CC1=O (stereo not given)	Nrf2 block inconclusive (no result: ELG1 DNA repair)
O=C(Nc1cccc(S(=O)(=O)Nc2ccc(Cl)cc2)c1)c1cc2c(s1)CCCC2	Nrf2 block 23µM, ELG1 DNA repair inconclusive, A549 viability inconclusive
Brc1ccc(-c2ccc(/C=N/Nc3nncc(-c4ccccc4)n3)o2)cc1	ELG1 DNA repair inconclusive
CCS(=O)(=O)c1ncc(Cl)c(C(=O)NCc2ccccc2)n1	Nrf2 block 18.4µM, A549 viability inconclusive (no result: ELG1 DNA repair)
Cc1cc2occ(CC(=O)N(C)CC(=O)Nc3cccc(F)c3)c2cc1C	Nrf2 block 26µM, A549 viability inconclusive
CC(C)(C)OC(=O)CNC(=O)c1nc[nH]c1C(=O)N1CCc2ccccc2C1	none
O=C(/C=C/c1ccc(O)c(O)c1)c1ccccc1O	Nrf2 ARE act inconclusive, ELG1 DNA repair inconclusive, A549 viability inconclusive
Cc1c(CC(=O)NCCCCCC(=O)O)c(=O)oc2cc3c(cc12)CCC(C)(C)O3	Nrf2 block 10.3µM
O=S(=O)(N1CCN(c2nc(-c3cccs3)nc3ccccc23)CC1)C(F)(F)F	none (no result: Nrf2 ARE act, ELG1 DNA repair)
O=C(Cn1c2ccccc2c2nc3n(c(=O)c21)CCCS3)Nc1ccccc1	Nrf2 block inconclusive, ELG1 DNA repair 5.17µM
Cc1sc2nc(CN(Cc3cccs3)C(=O)NC3CCCCC3)[nH]c(=O)c2c1C	Nrf2 block inconclusive, ELG1 DNA repair 9.2µM, A549 viability inconclusive
COc1ccc(C)cc1NC(=O)CNC(=O)[C@@H]1Cc2ccccc2CN1	none
CCOC(=O)N1CCC(n2c(SCC(=O)Nc3ccccc3OC)nc3ccccc3c2=O)CC1	Nrf2 block 15µM, ELG1 DNA repair inconclusive (no result: A549 viability)
Cc1ccc(Cl)cc1NC(=O)CCc1c(C)nc2c3cccnc3nn2c1C	Nrf2 block inconclusive (no result: ELG1 DNA repair)
Cc1ccc(NC(=O)Cn2c(=O)n(CCCCC(=O)NCc3ccco3)c(=O)c3ccccc32)cc1	ELG1 DNA repair inconclusive
O=C(c1ccc(Cn2c(=S)[nH]c3cc4c(cc3c2=O)OCO4)cc1)N1CCN(c2ncccn2)CC1	ELG1 DNA repair 7.3µM (no result: Nrf2 block, Nrf2 ARE act, A549 viability)
Cc1ccc([N+](=O)[O-])cc1NC(=O)Nc1cccc(F)c1	Nrf2 block inconclusive, ELG1 DNA repair 16µM
CC(=O)c1ccc(N2CCN(S(=O)(=O)c3c(C)nc4sc(C)cn4c3=O)CC2)cc1	none (no result: ELG1 DNA repair)
O=C(Nc1cccc(S(=O)(=O)NC2=NCCC2)c1)c1ccc(F)cc1	Nrf2 block inconclusive, ELG1 DNA repair inconclusive
Cc1nn(-c2nc3ccccc3[nH]2)c(=O)c2ccccc12	Nrf2 block 1.3µM, ELG1 DNA repair inconclusive
COc1ccc(NC(=O)C2CCCN(S(=O)(=O)c3cccc4nonc34)C2)c(OC)c1 (stereo not given)	none

Compound activity: PubChem, National Center for Advancing Translational Sciences (NCATS)
